Our source for the cytotoxicity call values is the antibiotic and cytotoxicity screens of Wong et al. (2023).

Hit rate of the full screen: of about 39,000 compounds, about 1,500 (3.8%) were called active. For the sample, actives were picked, then their nearest neighbours and some compounds at random.

The assay has as its system HSkMC (human skeletal muscle cells). The experiment in a line: cytotoxicity call (relative viability < 0.9). To be noted: 10 µM.
Regarding `C[C@H]1CN([C@@H](C)CO)C(=O)Cc2cc(NC(=O)Cn3cnnn3)ccc2O[C@@H]1CN(C)C(=O)NC1CCCCC1`, the cytotoxicity call was “inactive”.
Under `C[C@H]1CN([C@@H](C)CO)C(=O)Cc2cc(NC(=O)CCCCCC(=O)Nc3ccccc3N)ccc2O[C@@H]1CN(C)Cc1ccc(Oc2ccccc2)cc1` stands “inactive”; under `C[C@H]1CN([C@@H](C)CO)C(=O)Cc2cc(NS(=O)(=O)c3ccccc3)ccc2O[C@H]1CN(C)Cc1ccc(-c2ccccc2)cc1`, “active”.
Under `Cc1noc(C)c1NC(=O)Nc1cccc2c1O[C@H](CN(C)Cc1ccc(Cl)c(Cl)c1)[C@H](C)CN([C@@H](C)CO)C2=O` stands “inactive”; under `COc1ccc(CCNC(=O)[C@@]2(Sc3ccc(C)cc3)CC(=O)N(C(C)C)[C@@H]2c2ccc(CO)cc2)cc1`, “inactive”.
The result for `C[C@@H]1CN([C@@H](C)CO)C(=O)Cc2cc(NC(=O)C3CCCCC3)ccc2O[C@H]1CN(C)S(C)(=O)=O` reads “inactive”; that for `Cc1ccc(C(=O)Nc2ccc(Oc3cc4cnn(C)c4cc3-c3cn[nH]c3)c(F)c2)c(=O)n1-c1ccc(F)cc1`, “active”; that for `Nc1ncccc1-c1nc2ccc(-c3ccccc3)nc2n1-c1ccc(C2(N)CCC2)cc1`, “active”.
Regarding `C[C@@H]1CCCCO[C@H](CN(C)C(=O)Nc2ccc(F)cc2)[C@H](C)CN([C@@H](C)CO)C(=O)c2cc(NC(=O)CCCN(C)C)ccc2O1`, the cytotoxicity call is “inactive”.
Regarding `C[C@H](CO)N1C[C@H](C)[C@@H](CN(C)Cc2ccc(Cl)c(Cl)c2)Oc2ccc(NS(=O)(=O)c3ccc(F)cc3)cc2CC1=O`, the cytotoxicity call is “inactive”.
Under `C[C@H](CO)N1C[C@H](C)[C@@H](CN(C)C(=O)Nc2ccc(C(F)(F)F)cc2)Oc2c(NS(C)(=O)=O)cccc2C1=O` stands “inactive”; under `COc1ccc(NC(=O)Nc2ccc3c(c2)C(=O)N([C@@H](C)CO)C[C@@H](C)[C@@H](CN(C)C(=O)Nc2ccc4c(c2)OCO4)OCCCC[C@@H](C)O3)cc1`, “inactive”; under `C[C@H]1CN([C@@H](C)CO)C(=O)c2cccc(NC(=O)C3CCOCC3)c2O[C@@H]1CN(C)C(=O)NC1CCCCC1`, “inactive”.
The result for `C[C@@H]1CN([C@H](C)CO)C(=O)c2cccc(NC(=O)Nc3ccc(C(F)(F)F)cc3)c2O[C@@H]1CN(C)C(=O)NC1CCCCC1` reads “active”; that for `CCOC(=O)c1cc2c(c(-c3cccc(-c4cccc(OC)c4)c3)n1)[C@@H](CCO)N(S(=O)C(C)(C)C)C2` (some centres undefined), “inactive”.
As for `O=C(Oc1ccccc1C(=O)O)c1ccccc1O`, the cytotoxicity call is “inactive”.
The result for `C[C@@H](O)C#Cc1ccc2c(c1)O[C@H](CN(C)C(=O)Cc1ccccn1)[C@@H](C)CN([C@@H](C)CO)S2(=O)=O` reads “inactive”; that for `CC(C)NC(=O)Nc1ccc2c(c1)CC(=O)N([C@@H](C)CO)C[C@H](C)[C@@H](CN(C)C(=O)NC1CCCCC1)O2`, “inactive”; that for `Clc1ccc(-c2nnc(Nc3ccccc3)s2)c(Cl)c1`, “inactive”.
Under `O=C(OC[C@H]1O[C@@H](OC(=O)c2cc(O)c(O)c(O)c2)[C@H](O)[C@@H](OC(=O)c2cc(O)c(O)c(O)c2)[C@@H]1O)c1cc(O)c(O)c(O)c1` stands “inactive”; under `c1ccc(CNc2nn[nH]n2)cc1`, “inactive”; under `C[C@@H]1CCCCO[C@H](CN(C)C(=O)Nc2cccc3ccccc23)[C@@H](C)CN([C@H](C)CO)C(=O)c2cc(NC(=O)Nc3ccc(C(F)(F)F)cc3)ccc2O1`, “inactive”.
The result for `c1nc(N2CCOCC2)nc(N2CCOCC2)n1` reads “inactive”; that for `C[C@@H]1CCCCO[C@H](CN(C)C(=O)NC2CCCCC2)[C@H](C)CN([C@H](C)CO)C(=O)c2cc(NC(=O)NC3CCCCC3)ccc2O1`, “inactive”; that for `Cc1noc(C)c1NC(=O)Nc1ccc2c(c1)C(=O)N([C@@H](C)CO)C[C@@H](C)[C@H](CN(C)C(=O)NC1CCCCC1)OCCCC[C@H](C)O2`, “inactive”.
As for `C[C@@H]1CN([C@H](C)CO)C(=O)c2cc(NC(=O)Nc3ccc(C(F)(F)F)cc3)ccc2O[C@@H]1CN(C)Cc1ccc(Cl)c(Cl)c1`, the cytotoxicity call is “active”.
Under `Cc1ccc(S(=O)(=O)N(C)C[C@H]2Oc3ccc(NS(=O)(=O)c4ccc(F)cc4)cc3CC(=O)N([C@H](C)CO)C[C@H]2C)cc1` stands “inactive”.
Consider `OCc1ccc2c(c1)OCCO2`, for which the cytotoxicity call is “inactive”.
Regarding `C[C@@H]1CN([C@@H](C)CO)S(=O)(=O)c2ccc(C#CC3CC3)cc2O[C@@H]1CN(C)C(=O)c1cccc(F)c1`, the cytotoxicity call was “inactive”.
The result for `COc1ccc(S(=O)(=O)Nc2ccc3c(c2)C(=O)N([C@@H](C)CO)C[C@@H](C)[C@H](CN(C)C(=O)Nc2cccc4ccccc24)OCCCC[C@@H](C)O3)cc1` reads “inactive”; that for `O=C1CN(S(=O)(=O)Cc2ccccc2)C[C@@H]2[C@@H](c3ccc(C#Cc4ccc(F)cc4)cc3)[C@@H](CO)N12`, “active”; that for `CC(C)N1C[C@H](C)[C@@H](CN(C)Cc2ccc(Oc3ccccc3)cc2)Oc2c(NC(=O)C3CCN(C)CC3)cccc2C1=O`, “inactive”.
Regarding `C1CCN2CC3CC(CN4CCCCC34)C2C1.O=S(=O)(O)O` (centres undefined), the cytotoxicity call is “inactive”.
Turning to `C[C@H](CO)N1C[C@H](C)[C@@H](CN(C)Cc2ccc(C(F)(F)F)cc2)OCCCC[C@H](C)Oc2ccc(NC(=O)Nc3ccccc3)cc2C1=O`, the cytotoxicity call is “inactive”.
For the compound `C[C@H](CO)N1C[C@H](C)[C@H](CN(C)C(=O)Nc2ccc(C(F)(F)F)cc2)Oc2c(NC(=O)Nc3ccc4c(c3)OCO4)cccc2C1=O`, the cytotoxicity call is “inactive”.
For the compound `NC(=O)CC(N)=S`, the cytotoxicity call was “inactive”.
Take `COc1ccccc1-c1cccc(-c2nc(C(=O)NCc3ccncc3)cc3c2[C@@H](CCO)N([S@@](=O)C(C)(C)C)C3)c1`: the cytotoxicity call is “inactive”.
For `C[C@H](O)C(=O)Nc1c(I)c(C(=O)NC(CO)CO)c(I)c(C(=O)NC(CO)CO)c1I`, the cytotoxicity call is “inactive”.
Under `CO[C@@]12[C@H](COC(N)=O)C3=C(C(=O)C(C)=C(N)C3=O)N1C[C@@H]1N[C@@H]12` stands “inactive”.
